The text below walks through data of PubChem BioAssay AID493232 (The Scripps Research Institute Molecular Screening Center, 2011).

About 860 (48%) of roughly 1,800 compounds were called active. The set was probably picked from earlier hits. These entries were drawn from the full list. Unmarked numbers belong to inactive results. Cut-off read from the data, not from the text of the source: active = inhibition above about 17%; inactive = the rest.

This experiment in a line: CHO-K1 parental line HTRF response – cell-based, counter-screen for OX1R antagonist project (AID 493232).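 Note: 0% = agonist challenge with vehicle and 100% = vehicle alone without agonist.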 The settings on record: parental CHO-K1 cells, HTRF counterscreen; at 6.6 µM; active compounds read high.
On to `O=C(Nc1ccc2sc3ccccc3c(=O)c2c1)c1ccccc1Cl`, for which the inhibition is -3.67%. Next, `O=C(CN1C(=O)c2cccc3cccc(c23)C1=O)N1CCCCC1`: 50% (active). The value for `CC(=O)N/N=C/c1cc2c(cc1[N+](=O)[O-])OCO2` was 60.3% (active). Next, `S=c1[nH]nc(-c2cc(-c3ccccc3)n[nH]2)n1/N=C/c1c2ccccc2cc2ccccc12`: 6.53%; `c1ccc(-c2nc(NCc3ccco3)c3ccccc3n2)cc1`: 8.16%; `O=C(OC1CCOC1=O)c1ccc(-c2nc3ccccc3s2)s1` (configuration not stated): 28.1% (active). Regarding `CCOc1ccc(NC(=O)CCS(=O)(=O)c2cccc3nsnc23)cc1`, the inhibition was 35.3% (active). The value for `Nc1ccc2nc3c(=O)[nH]c(=S)[nH]c3nc2c1` was 77% (active); that for `COc1cc2ccccc2cc1C(=O)Nc1ccc(N2CCOCC2)cc1` was 16.2%.

Consider `CCC(=O)N(C)C(c1ccccc1Cl)c1nnnn1-c1c(C)cccc1C` (configuration not stated), for which the inhibition was 0.65%. The value for `CCOc1ccc(CCNC(=O)C(CC)n2nc(C)n3c(cc4sccc43)c2=O)cc1OCC` (configuration not stated) was 7.91%; that for `COc1ccc2[nH]c(=O)c(CNc3ccc(C)c(C)c3)cc2c1` was 33.7% (active); that for `Nc1nc(-c2sc3nc4c(cc3c2N)CCCC4)nc(N2CCOCC2)n1` was 16.2%. On to `COc1cccc(/C=C/c2ccc3ccccc3n2)c1OC(C)=O`, for which the inhibition is 11.5%.

With `O=C(Nc1nnc(C2=COCCO2)o1)c1ccc([N+](=O)[O-])s1`, the inhibition is 52.2% (active). Next, `COc1cccc(/C=N/Nc2cc(C)nc(-c3ccccc3O)n2)c1O`: 15.3%. The value for `Cc1cccn2c(=O)c3cc(C#N)c(=NC(=O)c4cccnc4)n(CC4CCCO4)c3nc12` (configuration not stated) was 46.1% (active). On to `CCOc1ccc(/C=C/C(=O)OCC(=O)c2ccccc2OC)cc1OC`, for which the inhibition is 7.57%.

For `CSCCC(NC(=O)c1cc([N+](=O)[O-])cc([N+](=O)[O-])c1)c1nc2ccccc2[nH]1` (configuration not stated), the inhibition was 24.7% (active). The value for `COc1ccc(N(C)C(=O)CCS(=O)(=O)c2cccc3nsnc23)cc1` was 56% (active); that for `COc1ccccc1N1CC(C(=O)Nc2ccc(S(=O)(=O)N3CCOCC3)cc2)CC1=O` (configuration not stated) was 8.11%; that for `COc1ccc(N2CC(C(=O)NCCN3C(=O)S/C(=C\c4cccnc4)C3=O)CC2=O)c(OC)c1` (configuration not stated) was 56.9% (active). Next, `C[n+]1ccccc1C1CCCC/C1=N\Nc1ccc([N+](=O)[O-])cc1[N+](=O)[O-]` (configuration not stated): 9.46%; `C=CCn1c(SCC(=O)Nc2nc3ccccc3s2)nnc1-c1ccccc1O`: -0.28%; `COCCCNC(=S)NC(=O)c1ccc([N+](=O)[O-])cc1`: 29.9% (active). Next, `COC(=O)c1sccc1NC(=O)CSc1ccccc1NS(=O)(=O)c1cc(Cl)ccc1Cl`: 12.9%.

Turning to `Cc1cccc(NC(=O)Nc2cccc(Oc3c(F)c(F)c(F)c(F)c3F)c2)c1`, the inhibition was 14.7%.
